Measurements published in PubChem BioAssay AID1159580 (chemical genetic matrix, 2015).
Out of some 5,500 compounds screened, about 2,000 (36%) were called active. Another 18% or so got no clear call; they are omitted. Cut-off read from the data, not from the text of the source: active = normalized growth mostly below about 0.91 (no sharp cut-off); inconclusive = no clear call, values can overlap the other calls; inactive = mostly above about 0.92. Some of the results follow.

Test: chemical genetic growth profiling, strain panel (AID 1159580);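 note: tested at 20 µM; growth read once vehicle control cultures reached saturation at 30 °C; 1 = growth at the plate median or of vehicle wells; lower values mean less growth of the strain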
Settings: S. cerevisiae deletion strains, growth OD

Measured: normalized growth

CCCCCCCCCCCCCCCCCCOC[C@H](COP(=O)([O-])OCC[N+](C)(C)C)OC
inactive: locus YAL013W, strain DEP1, hits give low values 1 | locus YAL040C, strain CLN3, hits give low values 1.04 | locus YCL061C, strain MRC1 (second series), hits give low values 1.02 | locus YDR363W, strain ESC2, hits give low values 0.992 | locus YER002W, strain NOP16, hits give low values 1.04 | locus YMR263W, strain SAP30, hits give low values 0.998 | locus YMR307W, strain GAS1, hits give low values 1 | locus YNL153C, strain GIM3, hits give low values 0.997 | locus YNL175C, strain NOP13, hits give low values 1.05 | locus YNL197C, strain WHI3, hits give low values 1.01 | locus YNL224C, strain SQS1, hits give low values 1.04 | locus YNL322C, strain KRE1, hits give low values 0.988 | locus YOR083W, strain WHI5 (second series), hits give low values 1.02

CCCCCCCC/C=C/CCCCCCCCOP(=O)([O-])OCC[N+](C)(C)C
active: locus YAL021C, strain ccr4, hits give low values 0.0587 | locus YAL026C, strain drs2, hits give low values 0.0561 | locus YAL030W, strain snc1, hits give low values 0.053 | locus YBL061C, strain skt5, hits give low values 0.0558 | locus YBR009C, strain hhf1, hits give low values 0.0546 | locus YBR023C, strain chs3, hits give low values 0.0583 | locus YBR171W, strain sec66, hits give low values 0.0745 | locus YBR231C, strain swc5, hits give low values 0.0586 | locus YBR279W, strain paf1, hits give low values 0.0563 | locus YCL011C, strain gbp2, hits give low values 0.0519 | locus YCL016C, strain dcc1, hits give low values 0.0586 | locus YCL061C, strain MRC1, hits give low values 0.0589 | locus YCL069W, strain vba3, hits give low values 0.0556 | locus YCR088W, strain abp1, hits give low values 0.0562 | locus YDL005C, strain med2, hits give low values 0.0694 | locus YDL040C, strain nat1, hits give low values 0.0556 | locus YDR001C, strain nth1, hits give low values 0.0555 | locus YDR069C, strain doa4, hits give low values 0.0593 | locus YDR137W, strain rgp1, hits give low values 0.105 | locus YDR159W, strain sac3, hits give low values 0.0716 | locus YDR195W, strain ref2 0.0966 | locus YDR297W, strain sur2, hits give low values 0.0533 | locus YDR334W, strain swr1, hits give low values 0.0581 | locus YDR335W, strain msn5, hits give low values 0.0561 | locus YDR392W, strain spt3, hits give low values 0.0625 | locus YEL003W, strain gim4, hits give low values 0.0513 | locus YEL037C, strain rad23, hits give low values 0.0533 | locus YEL061C, strain CIN8 (second series), hits give low values 0.0564 | locus YER015W, strain faa2, hits give low values 0.0609 | locus YER016W, strain bim1, hits give low values 0.0567 | locus YER111C, strain swi4, hits give low values 0.0743 | locus YER155C, strain BEM2 (second series), hits give low values 0.0793 | locus YFR010W, strain ubp6, hits give low values 0.0589 | locus YGL167C, strain pmr1, hits give low values 0.0691 | locus YGL173C, strain kem1, hits give low values 0.0671 | locus YGL227W, strain vid30, hits give low values 0.0578 | locus YGL240W, strain doc1, hits give low values 0.0658 | locus YGL253W, strain hxk2, hits give low values 0.0494 | locus YHR013C, strain ard1, hits give low values 0.0918 | locus YHR027C, strain rpn1, hits give low values 0.0597 | locus YHR142W, strain chs7, hits give low values 0.0608 | locus YJL092W, strain hpr5, hits give low values 0.0556 | locus YJL095W, strain BCK1 (second series), hits give low values 0.0534 | locus YJL115W, strain asf1, hits give low values 0.0664 | locus YJL129C, strain trk1, hits give low values 0.0759 | locus YJL154C, strain vps35, hits give low values 0.0613 | locus YJL164C, strain tpk1, hits give low values 0.0536 | locus YJL166W, strain qcr8, hits give low values 0.0552 | locus YJL187C, strain SWE1, hits give low values 0.055 | locus YKL160W, strain elf1, hits give low values 0.0575 | locus YKR026C, strain gcn3, hits give low values 0.0565 | locus YKR091W, strain srl3, hits give low values 0.0556 | locus YLL001W, strain dnm1, hits give low values 0.0557 | locus YLL026W, hits give low values 0.0528 | locus YLL041C, strain sdh2, hits give low values 0.0534 | locus YLR027C, strain aat2, hits give low values 0.0482 | locus YLR221C, strain rsa3, hits give low values 0.0536 | locus YLR258W, strain gsy2, hits give low values 0.0544 | locus YLR262C, strain YPT6 (second series), hits give low values 0.0801 | locus YLR320W, strain mms22, hits give low values 0.066 | locus YLR342W, strain FKS1, hits give low values 0.0588 | locus YLR357W, strain rsc2, hits give low values 0.106 | locus YLR370C, strain arc18, hits give low values 0.056 | locus YLR384C, strain iki3, hits give low values 0.0574 | locus YML120C, strain ndi1, hits give low values 0.0534 | locus YMR058W, strain fet3, hits give low values 0.0555 | locus YMR125W, strain sto1, hits give low values 0.062 | locus YMR129W, hits give low values 0.0548 | locus YMR205C, strain PFK2, hits give low values 0.0726 | locus YMR231W, strain pep5, hits give low values 0.065 | locus YNL071W, strain lat1, hits give low values 0.0563 | locus YNL209W, strain ssb2, hits give low values 0.0577 | locus YNL248C, strain rpa49, hits give low values 0.0552 | locus YNL322C, strain KRE1 (second series), hits give low values 0.0595 | locus YNR049C, strain mso1, hits give low values 0.0525 | locus YOR001W, strain rrp6, hits give low values 0.0584 | locus YOR070C, strain gyp1, hits give low values 0.0589 | locus YOR080W, strain dia2, hits give low values 0.0596 | locus YOR083W, strain WHI5, hits give low values 0.0554 | locus YOR106W, strain vam3, hits give low values 0.0591 | locus YOR265W, strain rbl2, hits give low values 0.0537 | locus YOR270C, strain vph1, hits give low values 0.072 | locus YOR290C, strain snf2, hits give low values 0.0546 | locus YPL051W, strain arl3, hits give low values 0.0574 | locus YPL078C, strain atp4, hits give low values 0.058 | locus YPL106C, strain sse1, hits give low values 0.0823 | locus YPL240C, strain hsp82, hits give low values 0.054
